SW480 rerep: inducers of DNA re-replication in SW480 colon cancer cells | SW480 DNA re-replication, Hoechst DNA content imaging, 48 h | Potency, µM (doses to about 46.1 µM), for the others: at the top dose re-replication activation, usual class: activators | actives 1.8% (n = 340,000); note: potency is the fitted concentration of half-maximal effect; % of control where 0% means no effect; nearly all actives have a fitted effect of over 55% in size
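SW480 cells exposed to compounds for 48 hr at 37 C, 5% CO2, then Hoechst-stained 40 min. Nuclear DNA content imaged by fluorescence scanning (405 nm excitation, 500-530 nm emission); re-replication scored as increased high-intensity nuclei.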
VP16 counter: inhibits Gal4-VP16 luciferase reporter, ROR gamma counter-screen. Drosophila S2 Gal4-VP16 UAS-luciferase, luminescence, 20 h. Potency, µM (series often up to 53.6 µM), inactives show at the highest dose activity, negative = inhibition, most hits filed as inhibitors. actives 3.5% (n = 310,000);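 note: Gal4-VP16 expression switched on by copper sulfate through the metallothionein promoter; potency is the fitted concentration of half-maximal effect; % is set by controls: 0 for no effect and ±100 for the full control effect; nearly all actives have a fitted effect of over 50% in size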
IL1B secr inh: inhibitors of inflammasome signaling (IL-1 beta secretion); THP-1 LPS/ATP IL-1B secretion, AlphaLISA, 16 h; stronger effect = lower value; activity change, % at 57.5 µM; actives 4.7% (n = 360,000); AID 743279; in the data active = activity change below about -50%; inconclusive = mostly about -30% to -49%; note: % is set by controls: 0 for no effect and ±100 for the full control effect
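Secreted IL-1B measured by AlphaLISA bead assay after 16 h compound exposure of THP-1 cells; compounds (final up to 57.5 uM) added 1 h before LPS (250 ng/mL) and ATP (1.25 mM) stimulation; lower signal means less secretion.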
MCF10A rereplic: induces DNA re-replication in MCF 10a normal breast cells; Potency, µM (titrated, usually from 46.1 µM), for the others: top-dose activity, positive = re-replication, usual class: activators; MCF 10A DNA re-replication, Hoechst nuclear intensity, 48 h; actives 2.9% (n = 350,000); note: potency is the fitted concentration of half-maximal effect; % of control where 0% means no effect; nearly all actives have a fitted effect of over 50% in size
RORg inh: blocks mouse ROR gamma transcriptional activity | Drosophila S2 Gal4-RORgamma UAS-luciferase reporter, 20 h | Potency, µM (titrated, usually from 53.6 µM), inactives show top-dose activity change, negative = inhibition, most hits filed as inhibitors | actives 5.4% (n = 310,000) | P51450 | AID 2551; note: potency is the fitted concentration of half-maximal effect; % is set by controls: 0 for no effect and ±100 for the full control effect; nearly all actives have a fitted effect of over 60% in size
Target sequence (P51450 whole entry, looked up, the tested form may be a part): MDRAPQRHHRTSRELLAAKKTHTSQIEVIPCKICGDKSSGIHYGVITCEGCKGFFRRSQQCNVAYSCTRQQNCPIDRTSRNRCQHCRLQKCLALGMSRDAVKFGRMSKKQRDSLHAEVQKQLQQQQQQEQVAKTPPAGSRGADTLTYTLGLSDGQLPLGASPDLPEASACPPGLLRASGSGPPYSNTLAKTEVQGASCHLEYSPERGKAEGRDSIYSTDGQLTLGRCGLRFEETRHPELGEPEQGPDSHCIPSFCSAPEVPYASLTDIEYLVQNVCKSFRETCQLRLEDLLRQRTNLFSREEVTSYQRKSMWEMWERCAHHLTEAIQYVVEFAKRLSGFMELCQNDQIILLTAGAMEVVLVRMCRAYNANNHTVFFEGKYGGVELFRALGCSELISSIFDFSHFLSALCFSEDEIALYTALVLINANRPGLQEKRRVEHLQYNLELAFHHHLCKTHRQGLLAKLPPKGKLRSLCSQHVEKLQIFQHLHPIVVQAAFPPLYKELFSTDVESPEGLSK
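Luminescence from a UAS-regulated Photinus luciferase reporter in stably transfected Drosophila Schneider cells is measured; decreased signal marks ROR gamma inhibition. Fusion expression is induced by 700 uM copper sulfate for 20 hr.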
* hit, by the source's call; ? = inconclusive; / = not tested or not shown; [ ] = dose if it differs, or a comment. Hits are enriched below; roughly 11% of the tested compounds scored in any of these assays. Unless noted, calls come from the whole dose curve; as a rule, active = well fitted curve in the direction sought with a large enough effect; inconclusive = small, poorly fitted or top-dose-only effect, or another doubt; inactive = no such curve, though single readings can be large; an effect the other way counts as inactive or inconclusive.

SMILES | SW480 rerep | VP16 counter | IL1B secr inh | MCF10A rereplic | RORg inh
Cc1cc(Br)ccc1SCC(=O)OC/C(O)=C(\C#N)c1nc2ccccc2[nH]1 | -20.0% | ? | 0.0 | 5.8% | 0.0%
O=S(=O)(NCC(Nc1ccccc1)c1ccccc1)c1ccc(Cl)cc1 (configuration not stated) | ? | ? | -79.2* | ? | 25.4%
Cc1cccc2sc(NC(=O)c3cc(S(=O)(=O)N(C)C)ccc3N3CCCC3)nc12 | ? | -5.1% | -124.1* | ? | 30.7%
O=C(O)CCC/C=C\C[C@@H]1CO[C@H](C(F)(F)F)O[C@@H]1c1ccccc1O | / | 4.8% | / | / | -6.6%
CCn1cc(C(=O)NCCCO)c(=O)c2cc(F)c(N3CCN(C)CC3)cc21 | 7.6% | 4.8% | 2.6 | 3.8% | -11.8%
Cc1cc(C)cc(N(C(=O)c2csnn2)C(C(=O)NC(C)(C)C)c2ccccn2)c1 (configuration not stated) | 1.1% | 2.6% | 0.0 | -0.4% | -26.4%
Cc1cc(C)nc(N2CCN(S(=O)(=O)c3ccc(F)cc3)CC2)n1 | -3.3% | -4.6% | -5.7 | -0.5% | 43.6%
COc1ccc(NC(=O)c2ccc(NC(=O)c3cccs3)cc2)cc1 | 11.8% | ? | -7.8 | 10.0% | 7.08µM*
COc1cccc(OCc2cc(C(=O)N3CCN(c4ccccc4OC)CC3)no2)c1 | 2.8% | ? | 2.9 | 15.2% | -4.4%
COc1cc(NC(=O)c2ccccc2)c(OC)cc1NC(=O)CN1CCOCC1 | -0.9% | -1.1% | ? | -1.6% | 3.3%
Brc1ccc(C=Nc2ccc(Nc3ccccc3)cc2)s1 | / | -6.6% | -10.8 | ? | ?
Cc1cc(N/N=C/c2ccccc2[N+](=O)[O-])nc(-n2nc(C)cc2C)n1 | 22.6% | 0.891µM* | -97.4* | 7.4% | ?
CC(C)(C)c1ccc(S(=O)(=O)NC(=O)C2(C)CCN2C(=O)Cc2ccc(-c3ccccc3)cc2)cc1 (configuration not stated) | / | / | 27.2 | / | /
COc1ccc(C(=O)NC(=S)NCc2cccnc2)cc1Cl | -10.6% | ? | -12.2 | -8.6% | 11.2µM*
O=C(NC(=S)NCc1ccccc1)c1ccc(Br)o1 | / | 12.6µM* | / | / | ?
CC(C)(C)C(=O)c1c(N)[nH]c(C(=O)c2ccccc2)c1-c1ccc(Br)cc1 | / | / | 7.0 | / | /
Cc1nnnn1/C(=C\c1ccccc1)C(=O)OCC(=O)N(C)C1CCS(=O)(=O)C1 (configuration not stated) | ? | 0.1% | ? | -2.6% | 11.2µM*
Cc1ccc(OCCOc2ccc(Br)cc2)c([N+](=O)[O-])n1 | 1.5% | -12.7% | -58.1* | ? | 10.4%
CCCn1c(C(C)NS(=O)(=O)c2ccccc2)n[nH]c1=S (configuration not stated) | 0.8% | -6.2% | 28.2 | 10.2% | 10µM*
CCOc1ccc(-c2c(C(=O)N/N=C/c3sccc3C)nnn2-c2nonc2N)cc1 | -9.8% | 8.91µM* | -12.4 | 6.7% | 3.16µM*
S=C(NCCc1c[nH]c2ccccc12)NC1CCCCC1 | -9.5% | -26.0% | -52.0* | -4.2% | 14.1µM*
NS(=O)(=O)c1cc2c(cc1Cl)N[C@@H]([C@@H]1C[C@@H]3C=C[C@H]1C3)NS2(=O)=O | / | -2.2% | / | / | 29.4%
CCC(NC(=S)NC1CCCCC1)c1ccc(C)cc1 (configuration not stated) | / | 5.01µM* | / | / | 2.82µM*
CC(=O)Nc1cccc(NC(=O)CSc2ncc(C(=O)Nc3ccccc3)c(=O)n2C)c1 | ? | / | -100.1* | ? | /
O=C1NC[C@H](Cc2ccccc2)N(C[C@@H]2CCCN2C[C@H](Cc2ccc(O)cc2)N2C[C@H](Cc3ccccc3)N(CCc3ccccc3)C(=O)C2=O)C1=O | / | / | -80.2* | / | /
SMILES | SW480 rerep | VP16 counter | IL1B secr inh | MCF10A rereplic | RORg inh
O=C(/C=C\c1ccco1)Nc1nc(-c2ccc3ccccc3c2)cs1 | 4.2% | -15.4% | -72.3* | ? | 6.8%
O=C(Nc1nnc(-c2ccc(F)cc2)o1)c1ccco1 | 0.3% | 5.01µM* | 22.9 | 10.0% | ?
O=C(N[C@H](CO)c1ccccc1)[C@H]1O[C@@H](n2ccc(=O)[nH]c2=O)[C@H](O)[C@@H]1O | / | / | 27.7 | / | /
COc1ccc2cc(C(=O)C3CCCN(Cc4cnc(C)s4)C3)ccc2c1 (configuration not stated) | ? | -25.1% | -65.5* | 7.4% | ?
c1ccc2nc3c(ccc4ccccc43)cc2c1 | 8.0% | / | 6.7 | ? | /
COc1ccc(/C=C/c2c(-c3cccc(C)c3)oc3ccc(N4CCOCC4)cc23)cc1 | 6.5% | / | -2.5 | 9.2µM* | /
CC(C)N(CCNC(=O)COc1ccc2oc3c(c2c1)CCCC3)C(C)C | ? | 4.2% | -77.3* | -1.0% | 6.7%
COc1cccc(C(=O)NC(=S)Nc2ccc([N+](=O)[O-])cc2C)c1 | / | ? | 0.0 | -1.5% | 7.08µM*
N#CC(=Cc1ccncc1)c1ccccc1 | -4.2% | / | -74.2* | 10.6% | /
CCC(C)NC(=O)c1cn(CC)c2cc(N3CCN(C)CC3)c(F)cc2c1=O (configuration not stated) | -22.4% | -2.7% | -20.0 | 6.7% | -0.8%
COc1cnn(-c2ccccc2)c(=O)c1SCc1ccc(Cl)c(Cl)c1 | -11.3% | 6.7% | ? | -2.5% | -14.0%
COc1ccc(CS(=O)(=O)/C(Cl)=C(/Cl)C(=O)Nc2ccc(OC)nc2)cc1 | 0.82µM* | 3.16µM* | -120.4* | 0.411µM* | 5.01µM*
COCCN1C(=O)c2ccc(C(=O)O)cc2C1=O | -11.2% | 1.8% | 11.6 | 4.1% | -6.3%
CCOC(=O)[C@H]1[C@H]2COc3ccc(Br)cc3[C@@H]2N2C(=O)c3cc(F)c(F)cc3NC(=O)[C@@]12C | 9.7% | / | -52.3* | 25.2% | /
CCCN1CCC(=NNc2ccc(S(=O)(=O)N3CCOCC3)cc2[N+](=O)[O-])CC1 | 7.31µM* | -25.0% | 4.0 | 7.31µM* | -15.5%
N#Cc1ccc2c(c1)C[C@]1(CCCCN3C(=O)c4ccccc4C3=O)OC3=C(C(=O)OC4(CCCCC4)C3)C2O1 | / | -11.6%[10 µM] | / | / | -18.2%[10 µM]
Cc1c(C(=O)OCC(=O)Nc2ccc(S(N)(=O)=O)cc2)oc2c1ccc1ccccc12 | -0.5% | ? | 30.3 | ? | 35.3%
Cc1ccc2c(CN3CCN(c4ccc(Cl)c(Cl)c4)CC3)cc(=O)oc2c1 | / | / | -10.2 | / | /
COc1cc(/C=C2\CCC(C)C3=C(c4cc(OC)c(OC)c(OC)c4)C(C#N)=C(N)OC32)cc(OC)c1OC (configuration not stated) | ? | / | -15.8 | 8.2µM* | /
CCCCNC(=S)NNC(=O)CCn1cc(C)cn1 | 1.2% | 6.31µM* | -1.4 | 1.2% | 1.58µM*
COc1ccc(-n2[nH]c3c4c(ncc3c2=O)CCCCC4)cc1 | / | -10.4% | / | / | 2.6%
CCN(CC)CCCNc1ncnc2ccccc12 | -5.4% | 2.5% | 21.5 | 11.4% | 1.1%
O=C1CC2(CCN(C(=O)c3cccc(Br)c3)CC2)Oc2ccccc21 | 1.0% | / | ? | 4.9% | /
CC(C)C[C@H](NC(=O)c1nc[nH]c1C(=O)NCc1ccccc1)C(=O)OC(C)(C)C | 8.2% | 10µM* | 4.1 | ? | 4.47µM*
